The results in this text go back to PubChem BioAssay (NCI).

SMILES strings stand for the structures. This is part of a sample that, as a whole, favours compounds with a hit. Of some 83,000 tested, about 20% had one in any assay.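 For each line, cells grew in 96-well plates with the test compound present at a single concentration for 48 hours.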 A number with no mark means an inactive call. Active and inactive are the calls of the source. The calls were made as follows: active = growth percent below 10; inactive = the rest.

This assay concerns HL-60(TB) leukemia. Nature of the assay: NCI-60 one-dose screen, 48 h (100 = growth as untreated, 0 = no growth, -100 = all killed). Conditions: 10 µM unless noted.
Regarding `CCN(Cc1ccc(Cl)c(Cl)c1)c1ccc2nc(N)nc(N)c2c1C`, the growth was -79.5% (active).

With `CN1CCN(C(=O)OCCOCCOC(=O)N2CCN(C)CC2)CC1`, the growth is 98.2%.

In the case of `COc1ccc(C=C2c3ccccc3-c3ccccc32)cc1`, the growth was 23.6%.

Take `Clc1nc2ccccc2cc1Cn1nnc(Cc2ccccc2)n1`: the growth was 87.9%.

Regarding `Cc1csc(NC(c2ccccc2)c2c(C)nc3ccccn23)n1` (centres undefined), the growth is 111%.

Regarding `COc1cccc(/C=N/N=C(N)N)c1`, the growth is 122%.

As to `S=c1[nH]nc(-c2cc3ccc2CCc2ccc(cc2)CC3)n1C1CC1`, the growth was 106%.

For `O=C(/C=C/c1ccccn1)c1ccccc1O`, the growth is 13.1%.

Regarding `O=C(Nc1ccsc1C(=O)NC1CCCCC1)c1ccc(F)cc1`, the growth is 90.2%.

For the compound `C[C@@H]1C[C@H]2C(=O)O[C@@H](C)[C@H](NC(=O)[C@H](Cc3cc(F)cc(F)c3)NC(=O)Nc3ccc(Cl)cc3F)C(=O)N3C[C@H](O)C[C@H]3C(=O)N3CCN(C)C[C@H]3C(=O)N[C@@H](C)C(=O)N2C1`, the growth was 30.1%.

Consider `COc1ccc(/C=c2\c(=O)n(-c3ccccc3)c3nn4c(=O)c(=O)[nH]nc4n23)cc1`, for which the growth was 112%.

As to `Cc1ccc(-c2cc3nc(-c4ccccc4)nc(C(Cl)Cl)n3n2)cc1`, the growth is 12.6%.

For `CCCCCCCCOC(=O)c1ccccn1`, the growth is 119%.

As to `Cc1ccc2c(c1)=C/C(=C\c1cc(-c3ccccc3)oc1O)C(=O)N=2`, the growth is 98%.

`NC(=O)N1CCOCC1`: the growth was 93.5%.

On to `Cc1ccc(C(=O)c2ccc(CC(=O)N/N=C/c3cccc(O)c3O)n2C)cc1`, for which the growth was 4.13% (active).

With `COc1cc(OC)c(C(=O)/C=C/c2cccc(C#N)c2)c(OC)c1`, the growth is -8.6% (active).

Take `O=C(/C=C/c1cccc(B(O)O)c1)c1cccc(B(O)O)c1`: the growth is -13.8% (active).

For the compound `FC(F)(F)c1ccc(Cn2cc(CSc3nc4ccccc4s3)nn2)cc1`, the growth was 97.9%.

`C=CCN=C1NC(=O)/C(=C/c2cc(C(C)(C)C)c(O)c(C(C)(C)C)c2)S1`: the growth was 54.3%.

For the compound `COc1ccc(-c2ccc(O)c(C(=O)/C=C/c3cc(OC)c(OC)c(OC)c3)c2)cc1`, the growth is 54.5%.

With `[O-][n+]1c(Cl)cc(Cl)c2ccccc21`, the growth was 84.9%.

Consider `Nc1ncnc2c1N=C(c1ccc(Br)cc1)CC(c1cccc(Nc3ccnc4cc(C(F)(F)F)ccc34)c1)N2` (centres undefined), for which the growth was 38.1%.

For `Cc1ccc2cc3c(N)c4c(C)ccc(C)c4nc3nc2c1`, the growth is 12.6%.

On to `CCOC(=O)c1ccc2c(c1)c1c(C)c3ccncc3c(C)c1n2C`, for which the growth was 3.93% (active).

In the case of `CSc1nsc(N)n1`, the growth was 105%.

With `Nc1ccc(S(=O)(=O)c2ccc(NO)cc2)cc1`, the growth is 107%.

With `COC12C=C/C(=C(/C(=O)OCc3csc(SC)n3)C(=O)CCCCCCCCC3(OC)C=C/C(=C(/C(=O)OCc4cnc(SC)s4)C(=O)CCCCCCCC1)O3)O2` (centres undefined), the growth is 6.46% (active).

As for `CCC(C)(C)C(=O)O[C@H]1C[C@@H](C)C=C2C=C[C@H](C)[C@H](CC[C@@H]3CC=CC(=O)O3)[C@H]21`, the growth is 5.76% (active).

On to `C/C=C/C1=CN2C(=O)c3cc(OC4OC(C)C(NC)C(C)(O)C4O)c(C)cc3N=C[C@@H]2C1` (some centres undefined), for which the growth is -4.41% (active).

For the compound `ClC1c2ccccc2CCc2ccccc21`, the growth is 122%.

As for `O=C(NCCNc1nccc(-c2c(-c3cccc(O)c3)nc3sccn23)n1)c1cc(N2CCOCC2)cc(C(F)(F)F)c1`, the growth is 102%.

Turning to `CC12CCC3C4(C)COC(c5ccccc5Cl)OC4CCC3(C)C1CC(C1=CCOC1=O)O2` (centres undefined), the growth is 26.2%.

As to `c1ccc(-c2n(Cc3ccc4ccccc4n3)c3ccccc3[n+]2Cc2ccc3ccccc3n2)cc1`, the growth is -54% (active).

For `CCCCCOC(=O)c1c(C)[nH]c(/C=C2\N=C(c3ccc[nH]3)C=C2OC)c1C`, the growth was -14.7% (active).

As for `Brc1ccc(-c2[nH]ncc2-c2c[nH]c3ccccc23)cc1`, the growth was 80.7%.

With `Nc1nc(Cl)c2c(C(F)(F)F)cn(CC3CCNCC3)c2n1`, the growth was 25.5%.

Consider `CC(=O)c1nn(-c2ccccc2)c(=Nc2ccccc2)cc1C`, for which the growth was 106%.

For the compound `COc1cccc(/C=N/NC(=O)c2ccccc2Nc2ccnc(C(F)(F)F)c2)c1O`, the growth is 34.8%.
